# RPL19A TOR yeast: modulators of TOR pathway RPL19A-GFP in S. cerevisiae; actives 0.3% (n = 330,000); S. cerevisiae RPL19A-GFP strain, flow cytometry, 3 h; hits give low values; percent response vs DMSO, % at 10 µM; AID 2025;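 active = percent response vs DMSO below 50%; inconclusive = fewer than 70 events counted for the yeast strain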;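 note: median channel GFP fluorescence of the barcoded RPL19A-GFP strain; lower means less RPL19A-GFP as with rapamycin TOR inhibition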
# CIT2-GFP yeast: yeast TOR pathway CIT2-GFP modulation. AID 2029. S. cerevisiae CIT2-GFP strain, flow cytometry, 3 h; 100 means same as DMSO wells. GFP response vs DMSO, % at 10 µM. actives 0.065% (n = 320,000);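 active = GFP response relative to DMSO above a set limit, near the screen mean plus 3 SD, cut at about 150% in these data; inconclusive = Fewer than 70 cells measured for a yeast strain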;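 note: ratio of well median GFP fluorescence to mean of DMSO wells on the plate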
# AGP1 TOR yeast: modulators of TOR pathway AGP1-GFP in S. cerevisiae | S. cerevisiae AGP1-GFP multiplex flow cytometry, 3 h; GFP as percent of DMSO wells | GFP response vs DMSO, % at 10 µM | actives 0.02% (n = 320,000) | AID 2066;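 active = GFP response relative to DMSO above a set limit, near screen average plus 3 SD, cut at about 150% in these data; inconclusive = fewer than 70 cells counted for the yeast strain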;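 note: median GFP channel fluorescence of the gated AGP1 strain per well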
# LAP4 TOR yeast: yeast TOR pathway LAP4-GFP modulation. S. cerevisiae LAP4-GFP multiplex, flow cytometry GFP, 3 h; median GFP as percent of DMSO wells. GFP response vs DMSO, % at 10 µM. actives 0.34% (n = 320,000). AID 2023;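 active = GFP response vs DMSO above a set limit, about the screen mean plus 3 SD, cut at about 150% in these data; inconclusive = under 70 cell events counted for the yeast strain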
# MEP2-GFP yeast: alters MEP2-GFP fluorescence in TOR pathway yeast screen | S. cerevisiae MEP2-GFP strain, flow cytometry GFP, 3 h; 100% = DMSO control level | actives 0.51% (n = 330,000) | AID 2016 | GFP response vs DMSO, % at 10 µM;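 active = GFP response versus DMSO above a set limit, roughly screen mean plus 3 SD, cut at about 180% in these data; inconclusive = fewer than 70 cells counted for a yeast strain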;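 note: median GFP fluorescence of the barcode-gated MEP2-GFP cells per well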
# Numbers stand for hits; n = inactive; u = inconclusive; x = not tested or not shown; + = active, no number; [ ] = remark or other dose. Shown are actives, neighbours in structure and some others; about 0.92% of the full set was active somewhere.
SMILES,RPL19A TOR yeast,CIT2-GFP yeast,AGP1 TOR yeast,LAP4 TOR yeast,MEP2-GFP yeast
Cc1ccc(C(=O)N2CCCC(Nc3ccc(F)cc3)C2)cc1C (stereo unspecified),n,n,n,n,n
CCOc1ccccc1/C=C(\C#N)C(=O)NC1CC1,n,n,n,n,n
O=C(NC1=NCCS1)c1cccc(F)c1,n,n,n,n,n
CCN(CC)c1ccc2cc(-c3nc4ccccc4n3C)c(=O)oc2c1,n,n,n,n,n
CCOC(=O)c1cc(C)[nH]c(=O)c1C#N,33[may fluoresce violet],u,u,n,680[may fluoresce violet]
COc1cc(/C=N/n2cnnc2)ccc1OCc1ccccc1,n,n,n,n,n
CCC1CCC(C(=O)NC(C(=O)NCCN2CCOCC2)C(C)C)CC1 (stereo unspecified),n,n,n,n,n
CC/C(C)=N/Nc1nc2c(c(=O)[nH]c(=O)n2C)n1CCc1ccccc1,n,u,u,n,242[may fluoresce violet]
O=C(Nc1ncn[nH]1)c1ccccc1Br,48[may fluoresce violet],u,u,n,185[may fluoresce violet]
Cc1ccc(NC(=O)/C(C#N)=C/c2ccc(C)s2)c(C)c1,n,u,u,n,467.7[may fluoresce violet]
COc1ccccc1NC(=O)CN(Cc1ccco1)C(=O)c1cncc(Br)c1,48.7[may fluoresce violet],u,n,n,363.8[may fluoresce violet]
Cc1nc2ccccc2c2oc(C(=O)NC3CC3)cc12,n,n,n,n,n
Cc1cc(/C=C2/SC(=S)N(c3ccc([N+](=O)[O-])cc3)C2=O)c(C)n1-c1cccnc1,n,n,n,n,n
C[C@H]1O[C@@H](n2cc(F)c(=O)[nH]c2=O)[C@H](O)[C@@H]1O,40.8[may fluoresce violet],u,u,u,u
Cc1ccccc1N(CC(=O)O)S(C)(=O)=O,n,u,x,n,229[may fluoresce violet]
CCCCS(=O)(=O)NC1=NCN(CCO)CN1,n,u,u,n,302.8[may fluoresce violet]
CC1CCN(C(=O)CN2C(=O)NC(c3ccccc3)(c3ccccc3)C2=O)CC1,n,n,n,n,n
N/C(=N\OC(=O)CSc1ccccc1)c1ccncc1,n,n,n,n,n
O=C1C2CCCN2C(=O)N1CCCCN1CCN(c2cccc(Cl)c2)CC1 (stereo unspecified),n,n,n,n,n
Oc1ccccc1OCc1nc2ccccc2s1,n,u,u,n,179[may fluoresce violet]
CCOc1ccccc1C(C(=O)NC1CCCCC1)N(C(=O)c1csnn1)C1CC1 (stereo unspecified),38[may fluoresce violet],u,u,n,369[may fluoresce violet]
Cc1ccccc1CS(=O)(=O)Cc1ccc(C(=O)NC2CCCCC2)o1,n,n,n,n,n
C=CCOc1ccc(C2OC34CCCCC3C(C#N)(C#N)C2(C#N)C(=N)O4)cc1 (stereo unspecified),35.1[may fluoresce violet],u,x,n,567.6[may fluoresce violet]
Cc1ccccc1N1C(=O)c2sc3nc4c(c(=O)n3c2C1=O)CCC4,n,n,n,161,n
CC(CNC(=O)c1ccc(OC2CCN(Cc3ccccn3)CC2)cc1)c1ccccc1 (stereo unspecified),n,n,n,n,n
SMILES,RPL19A TOR yeast,CIT2-GFP yeast,AGP1 TOR yeast,LAP4 TOR yeast,MEP2-GFP yeast
Cc1ccc(CO/N=C/c2c(O)cc(C)oc2=O)cc1,n,n,n,164,n
O=C(O)C1CC=CCC1C(=O)N1CCN(c2nc(-c3ccccc3Cl)c3cc(Br)ccc3n2)CC1 (stereo unspecified),n,u,n,n,192[may fluoresce violet]
CCc1cccc(NC(=O)COc2ccccc2)c1,20.9[may fluoresce violet],u,u,n,251.8[may fluoresce violet]
c1ccc(CCNc2nc(-c3ccncc3)cs2)cc1,n,n,n,n,n
NC1=NC(=O)C(CC(=O)c2ccc(Cl)cc2)S1 (stereo unspecified),n,n,n,n,183
CC(C)S(=O)(=O)N1CCCC(C(=O)c2cccc(Cl)c2)C1 (stereo unspecified),n,n,n,n,n
CC/C(C)=N/Nc1nc2c(c(=O)[nH]c(=O)n2C)n1Cc1ccccc1,n,n,n,n,n
Cc1cccc2nc(-c3cccnc3)c(NCCC(C)C)n12,n,n,n,n,179
Cc1cc(C)n2nc(SCC(=O)N(C)C)nc2n1,42.9[may fluoresce violet],u,u,n,435.3[may fluoresce violet]
Cc1ccc(NC(=O)c2cc(-c3ccc4c(c3)OCO4)on2)cc1C,n,n,n,n,n
Cc1nnc(SCC(=O)NCc2ccco2)[nH]c1=O,n,n,n,n,n
Oc1c(Br)cc(Br)cc1C=NCc1ccccc1,n,n,n,151.3,n
Cc1nnc(NC(=O)c2oc3ccccc3c2C)s1,n,n,n,n,n
O=C(Cn1c(=O)cnc2ccccc21)NC1CCC(O)CC1 (stereo unspecified),47[may fluoresce violet],u,u,n,n
CC1CCc2c(C(=O)NCc3cccnc3)csc2C1 (stereo unspecified),n,168.9,n,n,n
O=C1C(Br)=Cc2cccc3cccc1c23,34.8[may fluoresce violet],u,u,n,388.6[may fluoresce violet]
CCOc1cc2c(C#N)c(N3CCOCC3)nc(N)c2c(N)n1,n,n,x,n,n
O=C(N/N=C/c1sc(=O)n(Cc2ccc(Br)cc2)c1Cl)c1ccco1,n,u,u,n,238[may fluoresce violet]
CC(=O)NCCc1nc2cc(NC(=O)c3cccs3)ccc2n1C,n,u,n,n,271.1[may fluoresce violet]
COCCCn1c(SCc2cc(=O)[nH]c3ccccc23)nnc1-c1ccco1,n,n,n,n,n
Cc1ccc(OCC(=O)Nc2ccc3c(c2)nc2n3CCOC2)cc1,n,n,n,n,n
C#CCOCCOCCOCCNc1nc(N2CCN(C(=O)CCCCCCCCCCNC(=O)[C@H]([C@@H](C)CC)n3cc(CCCCCN)nn3)CC2)nc(N2CCN(C(=O)CCCCCCCCCCNC(=O)[C@@H]([C@H](C)O)n3cc(C)nn3)CC2)n1,n,n,n,n,n
COc1cc(C(=O)NCc2nnc(SCC(=O)Nc3cc(C)on3)o2)cc(OC)c1OC,n,n,n,n,n
O=C(CN1C(=O)C2CC=CCC2C1=O)Nc1nnc(SCc2ccc(Cl)cc2)s1 (stereo unspecified),15[may fluoresce violet],u,x,n,u
Cc1ccc(S(=O)(=O)NCCC(=O)NCc2cccnc2)cc1,n,n,n,n,n
SMILES,RPL19A TOR yeast,CIT2-GFP yeast,AGP1 TOR yeast,LAP4 TOR yeast,MEP2-GFP yeast
COc1ccc(/C=C/C(=O)NC(=S)N2CCSCC2)cc1,n,x,257.1[may fluoresce green],+[may fluoresce green],+[may fluoresce green]
Cc1ccccc1N1CC(C(=O)Nc2ccc(S(=O)(=O)N3CCCCC3)cc2)CC1=O (stereo unspecified),n,u,u,n,279[may fluoresce violet]
O=C(O)C1CC=CCC1C(=O)N1CCN(c2nc(-c3ccccc3)c3ccccc3n2)CC1 (stereo unspecified),n,u,n,n,n
N#C/C(=C\c1ccc([N+](=O)[O-])o1)C(=O)Nc1ccc(F)cc1,n,u,n,322.9[may fluoresce violet],822.9[may fluoresce violet]
O=C(O)CCC(NC(=O)OCc1ccccc1)C(=O)O (stereo unspecified),n,n,n,n,n
CC(C)c1ccc(OCC(=O)NNC(=S)NC(=O)C2CC2)cc1,n,n,n,154.1[may fluoresce green],n
Cc1ccc(C2OC34CCCCCC3C(C#N)(C(=N)O4)C2(C#N)C#N)cc1 (stereo unspecified),n,u,u,n,197.1[may fluoresce violet]
Cc1cccc(N2CCN(C(=O)C3CCC(=O)N(Cc4ccccc4F)C3)CC2)c1C (stereo unspecified),n,n,n,n,n
CCOCC(=O)Nc1nnc(SCCOC)s1,15[may fluoresce violet],u,u,n,294[may fluoresce violet]
Cc1ccc(C)c(S(=O)(=O)ON2C(=O)c3ccccc3C2=O)c1,n,n,n,n,n
Cc1ccccc1C(=O)Nc1cccc(C(=O)N/N=C/c2cc(Cl)cc([N+](=O)[O-])c2O)c1,n,n,n,n,n

# Compound activity deposited in PubChem BioAssay by NMMLSC.
